High-throughput results deposited in PubChem BioAssay by Broad Institute.
MITF act: MITF TRPM1 promoter activation in melanoma cells; SK-MEL-5 TRPM1-promoter luciferase, 24 h; % of positive control, neutral wells = 0; activation, % at 12.5 µM; actives 0.75% (n = 300,000);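 active = mean activation of at least 80% with every replicate also reaching 80%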;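 note: 0% = neutral control wells and 100% = parthenolide positive control wells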
Dyrk1A ADPGlo: inhibitors of rat Dyrk1A kinase; Q63470; ADP-Glo luminescence, NFATc1 peptide; actives 0.43% (n = 310,000); inhibition, % at 12.5 µM; AID 504441;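 note: plate controls were vehicle with enzyme for no effect and no enzyme for full effect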
miR-122 sensor: blocks miR-122 activity in Huh7 sensor cells | Huh7 miR-122 Renilla luciferase sensor, 48 h; neutral wells = 0, positive control = 100 | activation (reporter increase), % at 12.5 µM | actives 0.3% (n = 340,000);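 active = mean replicate activation score at least 90 and every replicate individually at or above 90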;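 note: higher luciferase means less miR-122 activity so hits act as miR-122 inhibitors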
INS-1E GSIS act: GLuc luminescence reporter in INS-1E cells, primary screen for activators of glucose-dependent secretion of insulin; AID 743287; activation, % at 16.6 µM; actives 0.61% (n = 370,000); INS-1E GLuc reporter insulin secretion, 2-3 h;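 active = lowest replicate activation of at least 40%, so every replicate reaches that level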;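 note: 0% = median of neutral control wells and 100% = median of IBMX positive control wells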
NSD2 inh: NSD2 (human) methyltransferase inhibition | inhibition, % at 12.5 µM | actives 0.54% (n = 310,000) | NSD2 peptide methylation, AlphaScreen, 120 min
Wnt bcat act: activators of Wnt/beta-catenin signaling. activation, % at 9.35 µM. AID 743398. Wnt/beta-catenin reporter cell assay, activator, plate reader. actives 1.2% (n = 300,000); in the data active = activation above about 30%, passing the limit was not always enough;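 note: 0% = neutral control wells and 100% = positive control wells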
Alpha artifact: AlphaScreen assay artifact in NSD2 counter-screen; AlphaScreen artifact counterscreen, preloaded methylated H4 peptide; actives 9.4% (n = 1,500); shares compounds with NSD2 inh; AID 1053174; AC35, µM (titrated, usually from 10 µM), for the others: top-dose activity change, negative = signal loss; call rule not given here
Starred values were filed as active, the others as inactive; · = no result given; [ ] = another dose, or the depositor's remark. Compounds with a hit are over-represented: about 2.4% of the library has one in this group of screens. Cut-off read from the data, not from the text of the source, unless noted: active = inhibition above about 50%; inactive = the rest.

SMILES | MITF act | Dyrk1A ADPGlo | miR-122 sensor | INS-1E GSIS act | NSD2 inh | Wnt bcat act | Alpha artifact
N=C1/C(=C/c2coc3ccccc3c2=O)C(=O)N=C2SC(c3ccco3)=NN12 | · | · | 4 | · | 84* | · | -3%
CCN(CC)CCCNC(=O)c1cc2cc(Cl)ccc2nc1N | · | · | · | -1 | · | 0 | ·
O=C(C[C@@H]1CC[C@H](NC(=O)CCN2CCCCC2)[C@H](CO)O1)NCc1ccc(Cl)c(Cl)c1 | · | · | 3[16.7 µM] | 9 | · | · | ·
CCn1cnc2c1c(=O)n(CC(=O)OC)c(=O)n2Cc1ccccc1 | 3 | -2 | -2 | 32 | -2 | 0 | ·
COCC(=O)Nc1ccc2c(c1)C(=O)N(C)C[C@H](OC)[C@H](C)CN(CC1CCCCC1)[C@H](C)CO2 | · | · | -2[16.7 µM] | 5 | · | · | ·
O=C1ON=C(c2ccccc2)/C1=C/c1ccc(O)cc1 | -9 | -3 | -2 | · | 63* | 2 | -3%
CC(C)C#Cc1cnc2c(c1)C(=O)N([C@@H](C)CO)C[C@@H](C)[C@H](CN(C)S(=O)(=O)c1cn(C)cn1)O2 | · | · | -6[16.7 µM] | 16 | · | · | ·
O=C(Nc1ccc(F)c(Cl)c1)c1ccc2c(c1)OCO2 | · | 1 | · | · | -2 | 0 | ·
NC(=O)c1ccc(NCCc2cccs2)cc1 | · | · | 1 | -1 | · | 3 | ·
COc1ccc(C2/C(=C(\O)c3cccc(OC)c3)C(=O)C(=O)N2c2ccccn2)cc1 (centres undefined) | -3 | 20 | 0 | 10 | 116* | -1 | -1%
O=C(NCCCO)c1ccc2nc(-c3ccco3)c(-c3ccco3)nc2c1 | -7 | 9 | 0 | 22 | 107* | 0 | -2%
CO[C@H]1CN(C)C(=O)c2cc(NC(=O)C3CC3)ccc2OC[C@@H](C)N(C(=O)C2CCCCC2)C[C@@H]1C | · | · | 11[16.7 µM] | -5 | · | · | ·
CC1(C)NC(=O)N(CCOCCOc2c(Cl)cc(Cl)cc2Cl)C1=O | · | 1 | -3 | · | 125* | · | -5%
O=C(C[C@H]1C[C@@H]2c3cc(NC(=O)Nc4ccc(F)cc4)ccc3O[C@@H]2[C@H](CO)O1)NC1CCCCC1 | · | · | -4[16.7 µM] | 6 | · | · | ·
Oc1cccc2c(NC(=S)Nc3ccc(OC(F)F)cc3)cccc12 | 0 | 2 | · | -6 | 92* | -5 | -6%
CCCN1C[C@H](C)[C@H](OC)CN(C)C(=O)c2cc(NC(=O)c3cccc(OC)c3)ccc2OC[C@@H]1C | · | · | 6[16.7 µM] | 14 | · | · | ·
CN(C)CCCN1C(=O)c2cccc3c([N+](=O)[O-])ccc(c23)C1=O | -53 | -2 | · | -29 | 71* | -24 | -2%
O=C(C[C@@H]1CC[C@H]2[C@@H](COC[C@H](O)CN2CCc2ccccc2)O1)NCc1ccc(Oc2ccccc2)cc1 | · | · | -13[16.7 µM] | -9 | · | · | ·
COC(=O)c1ccc(Cn2cnc3c(sc4nc(N5CCOCC5)c5c(c43)CCCC5)c2=O)o1 | 12 | 1 | 2 | · | 75* | · | -8%
C=CC(C)N1C(=O)S/C(=C\c2ccc(N3CCOCC3)cc2C)C1=O (centres undefined) | 44 | 3 | · | -9 | -2 | 11 | ·
CC(=O)c1cc(O)c2ccccc2c1O | -4 | 62* | 10 | 1 | 79* | 2 | -5%
CN1C(=O)c2cc(NC(=O)c3ccc(F)cc3)ccc2OC[C@@H]2O[C@H](CC(=O)NCC3CC3)CC[C@H]21 | · | · | -3[16.7 µM] | 1 | · | · | ·
O=C(CSc1nc2ccc(NC(=O)CSc3nnnn3-c3ccccc3)cc2s1)Nc1ccccc1 | -8 | -8 | -4 | -21 | 2 | -10 | ·
COc1ccc(CC(=O)OCN2C(=O)c3ccccc3C2=O)cc1 | 7 | 2 | -4 | -1 | 1 | · | ·
C[C@@H]1CN([C@H](C)CO)C(=O)c2cc(C#C[C@@H](C)O)cnc2O[C@@H]1CN(C)C(=O)c1ccc(F)cc1 | · | · | · | 11 | · | · | ·
O=C(O)c1cc(N2C(=O)C=CC2=O)cc(N2C(=O)C=CC2=O)c1 | 20 | -1 | -2 | 9 | 88* | -4 | -8%
